Entries with a potency or affinity are not part of this list. Values without a mark were called inactive. The rule behind the calls is not given here.

This assay is described as follows: viability loss in HEK293 cells – cell-based, plate reader, cherry-picked samples, cytotoxicity control, dose response (AID 743446). As to conditions: hits give low values; at 26 µM unless noted.
Regarding `C[C@H](CO)N1C[C@H](C)[C@H](CN(C)C(=O)Nc2ccc(F)cc2)OCCCC[C@H](C)Oc2ccc(NC(=O)C3CCCCC3)cc2C1=O`, the max activity was -10.8% [at 6 µM].
Then `O=C(NCCc1ccccc1)c1ccc2c(c1)OCCO2`, with 15.3% [at 0.195 µM].
Then `Cc1ccsc1/C=N/Nc1cccc(C(=O)O)c1`, with 25.6% [at 0.8 µM].
